# From PubChem BioAssay AID651558 (National Center for Advancing Translational Sciences (NCATS), 2012)
# The campaign covered roughly 1,200 compounds. About 480 (40%) were called active. Roughly 29% stayed inconclusive and do not appear here. The call rests on the fitted dose curve; in most records, active means well fitted inhibition curve with a large enough effect; inconclusive means small, poorly fitted or top-dose-only effect; inactive means no such curve, though single readings can be large or run the other way. Some of the results follow.
# Experiment: qHTS Assay to Find Inhibitors of Chronic Active B-Cell Receptor Signaling: Hit Validation in Primary Screen; further: nearly all actives have a fitted effect of over 75% in size
# Settings: ABC-DLBCL IkB-luc/CBR ratio luminescence, 4 h; series mostly up to 46.1 µM; activity change, negative = inhibition: at the top concentration
# From the text: Diffuse large B-cell lymphoma (DLBCL) is the most common category of non-Hodgkin lymphoma, with ~20,000 new cases per year in the United States. DLBCL should be regarded as a collection of different neoplasms. Microarray gene expression analysis has defined two principal types of DLBCL, named for their similarity to normal B cell stages or activation states: a germinal center B-cell (GCB) type, and an activated B-cell (ABC) type. In ABC-DLBCL, a constitutive high-level activity of the NF-kappaB family of transcription factors has been observed (1) and NF-kappaB target genes are more highly expressed in ABC primary tumors than in GCB tumors. Functional studies have shown a constitutive high-level activity of the IkappaB (inhibitor of kappa-B) kinase (IKK) complex. […] Further analysis of DLBCL primary tumors for NF-kappaB target gene expression imply that although CARD11 is required for constitutive IKK activity in all ABC-DLBCL lines, mutations in CARD11 may be the root cause of IKK activation only in lines or tumors with such mutations. In other words, CARD11 mutations may explain NF-kappaB activation in only 10% of ABC-DLBCL cases. […] This process has been termed 'chronic active BCR signaling' (CABS). The goal of this screen is to find small-molecule inhibitors of the CABS pathway found in ABC-DLBCL lines using a cell-based assay that measures IkappaBalpa stability, which has already been extensively validated in the OCI-Ly3 line (PubChem AID:445; REF: 4). […] A cell-sensor assay for I-kappa-B-alpha stabilization has been developed. The assay uses green (CBG68) and red (CBR) emitting beetle luciferases [Chroma-GloTM developed by Promega Corp.] where the green luciferase is fused to IkappaBalpha and the red luciferase is present in its native state. Both luciferase genes are stably present in the TMD8 human ABC DLBCL cell line, but their expression is under the control of tetracycline-inducible promoters. Following the addition of doxycycline to induce expression of the luciferases, the green luminescence in control cultures rises only slowly because the CBG fusion partner IkappaBalpha is targeted by IKK activity for rapid degradation. In contrast, green luminescence rises rapidly in the presence of proteasome inhibitors or IKK inhibitors. The rise in red luminescence of CBR is not affected by proteasome or IKK inhibitors, and serves as normalization for cell number and nonspecific effects. Compounds were screened as a concentration-titration series that ranged from 46 uM to 3 nM. NIH Molecular Libraries Probe Production Network [MLPCN] NIH Chemical Genomics Center [NCGC] MLPCN Grant: R03 DA031086 PI Name: Dr. R. Eric Davis
# Cells were seeded in 1536-well plates at 5000 cells/4uL in IMDM medium containing 0.5% FBS, w/o phenol red, 1% penicillin/streptomycin. Then, 23 nL of compounds or DMSO were delivered to each well using a pin tool. One uL 20ng/ml doxycycline was then dispensed into white solid 1536-well plates and the plates were incubated at 37C/5% C02 in a cell incubator for 4 hrs. Then 4 uL luminescent substrate mix (in-house prepared: 150 mM Tris-Cl, pH 7.6, 3 mM MgCl2, 1% Triton X-100, 5 mM DTT, 0.2 mM CoA, 0.15 mM ATP, 5 mM D-luciferin, final concentrations) was added to each well. The plate was incubated at r.t. for 10-15 min. The plates were measured on a ViewLux plate reader for green luminescence (540/20 nm filter) and red luminescence (618/8 nm filter). The green and red luminescent signals were corrected for red and green luminescence filter overlap using previously determined filter calibration constants (determined using the procedure outlined in the Promega Technical Manual; REF 4). The %Activity was determined from the ratio of corrected green/red luminescent values. MG132 were used as control. Green luminescent and ratio %Activity was determined by normalizing to the difference in signal between basal cells (0% Activity) and cells incubated with 10 uM of the proteasome inhibitor MG-132 (100% Activity). […]
# On the % scale 0 is the no-effect control and ±100 the full control effect; potency means the concentration at half of the fitted maximal effect.
SMILES,Potency,"activity change, negative = inhibition"
Cc1cc2c(cc(C(=O)OCC(=O)NCc3cccs3)n2C(C)C)o1,8.2 µM (active),–
COc1cc(-c2noc(C)c2C#Cc2ccc(N)cc2)cc(OC)c1OC,2.91 µM (active),–
CCN(CC)S(=O)(=O)c1ccc(N2CCOCC2)c(NC(=O)c2c3c(nc4ccccc24)CCC3)c1,–,34.7% (inactive)
C/C(=N\NC(=S)NC1CCCCC1)c1ccc(C)o1,–,-3.17% (inactive)
O=c1[nH]c(-c2ccccn2)nc2sc(-c3ccccc3)cc12,2.31 µM (active),–
CN(C)c1ccc(C(=O)c2ccc(N(C)C)c3ccccc23)cc1,0.291 µM (active),–
COc1ccc(COc2cc(-c3cccc(OC)c3)nc3ccc(N)cc23)cc1,2.91 µM (active),–
CCN(CC(=O)Nc1ccccc1SC)Cc1nc2ccccc2c(=O)[nH]1,–,-6.31% (inactive)
Cc1c(/C=N\NC(=O)C2COc3ccccc3O2)c2ccccc2n1C (stereo not given),2.59 µM (active),–
CCOc1c(Br)cc(CNc2ccc3c(c2)OCCO3)cc1OC,10.3 µM (active),–
CC(C)(C)NC(=S)N/N=C/c1cccnc1,–,-5.02% (inactive)
COc1cc2c(cc1OC)C(/C(C#N)=N\O)=NC(C)(C)C2,–,43.9% (inactive)
CCOc1ccc(NC(=O)c2cc(OC)nc3ccccc23)cc1,5.17 µM (active),–
COC(=O)C1C(O)=C(C=Nc2cccc3ccccc23)C(=O)CC1(C)C (stereo not given),18.4 µM (active),–
Cc1noc(C)c1CSc1ccc2ccccc2n1,–,23.1% (inactive)
O=[N+]([O-])c1cc(/C=N/O)ccc1Sc1ccccc1,–,13.4% (inactive)
CC(/C=N/NC(=O)c1cc(-c2ccncc2)nc2ccccc12)=C\c1ccco1,1.64 µM (active),–
Cc1cccc(OCCCN2C(=O)C(=O)c3cc(C)ccc32)c1,–,-14.8% (inactive)
Cc1ccc(C(=O)c2cc([N+](=O)[O-])ccc2N2CCCCC2)cc1C,6.51 µM (active),–
COc1cc2cnc(-c3ccccc3)cc2cc1OC,20.6 µM (active),–
COc1cc(SSc2cc(OC)cc([N+](=O)[O-])c2N)c(N)c([N+](=O)[O-])c1,–,-1.91% (inactive)
O=C(CN1CCCc2ccccc21)N/N=C/c1ccccc1O,–,-0.214% (inactive)
O=C(COc1ccc(Oc2ccccc2)cc1)NCc1cn2ccccc2n1,11.6 µM (active),–
C=CCNc1ncnc2c1ncn2C1OC(CO)C(O)C1O (stereo not given),23.1 µM (active),–
O=C(OCC(=O)c1ccc[nH]1)c1ccc(Cl)c(Cl)c1,–,-4.68% (inactive)

SMILES,Potency,"activity change, negative = inhibition"
CCOC(=O)c1[nH]c(C)c(C(=O)OCC)c1C,18.4 µM (active),–
NC(=O)NC[C@@H]1CC[C@@H](Cc2ccc(-c3ccccc3)cc2)O1,–,-10.6% (inactive)
CCOc1ccc(NCc2ccccc2OCc2cccc(F)c2)cc1,–,4.73% (inactive)
O=C(NC(=S)NC1CCSC1=O)c1cccs1 (stereo not given),–,-12.7% (inactive)
COc1ccccc1C1CC(=O)Nc2cc3c(cc21)OCCO3 (stereo not given),16.4 µM (active),–
COc1ccc(/C=C2\CCc3ccccc3C2=O)cc1O,13 µM (active),–
Cc1cccc(-n2c3nc(=O)[nH]c(=O)c-3cc3cc([N+](=O)[O-])ccc32)c1,7.31 µM (active),–
CCN(c1cccc(C)c1)S(=O)(=O)c1ccc(-c2cc(C)no2)s1,16.4 µM (active),–
CCOc1ccccc1CNS(=O)(=O)c1ccc(-c2cnc(C3CC3)o2)cc1,7.31 µM (active),–
CCOC(=O)CSC1=C(C#N)C(c2ccc(C)s2)CC(=O)N1 (stereo not given),16.4 µM (active),–
Cc1ccc(Nc2nc(-c3c(C)nc4ccccn34)cs2)cc1,0.259 µM (active),–
COC(=O)C1C(O)=C(C=Nc2ccccc2)C(=O)CC1(C)C (stereo not given),16.4 µM (active),–
Nc1ccc(C(=O)n2c3ccccc3c3ccccc32)cc1,13 µM (active),–
COc1cccc(N2CCN(C(=O)c3ccc(CS(=O)c4ccccc4C)o3)CC2)c1 (stereo not given),5.8 µM (active),–
CN1c2ccccc2Sc2cc(N)ccc21,–,-18% (inactive)
CCOC(=O)/C=C/C(=O)OCC(=O)Nc1ccc(OC)c(Cl)c1,–,-7.12% (inactive)
O=C(Oc1ccc(F)cc1C(=O)/C=C/c1cccs1)c1cccc([N+](=O)[O-])c1,1.46 µM (active),–
CCOC(=O)c1[nH]c(C)c(C(=O)c2cc(F)ccc2F)c1C,11.6 µM (active),–
CCC(=NCCc1c(C)[nH]c2ccc(C)cc12)C1=C(O)CC(c2ccccc2)CC1=O (stereo not given),0.82 µM (active),–
CC(C)N1C(=O)/C(=C/c2nc3ccccc3c(=O)n2-c2ccccc2)c2ccccc21,18.4 µM (active),–
COc1ccc(/C=N\NC(=O)c2ccccc2F)cc1COc1ccc(F)cc1F,3.26 µM (active),–
COc1cc(OC)cc(C(=O)NCc2ccc3c(c2)CCN3C(=O)c2ccccc2)c1,10.3 µM (active),–
N#Cc1cccc2c1-c1ccccc1/C2=N/NC(N)=S,–,126% (inactive)
COc1ccc(NC(=S)N/N=C/c2ccc(F)cc2)cc1OC,–,-3.66% (inactive)
O=C1N/C(=C/c2ccc(N3CCOCC3)o2)C(=O)N1c1ccccc1,16.4 µM (active),–
